# Screening results (PubChem BioAssay)
# D1 potentiator: Potentiators of Human D1 Dopamine Receptor: qHTS; D(1A) dopamine receptor (Homo sapiens), P21728; HEK293 TREx D1 cells, calcium flux, dopamine EC20 potentiation; potentiation, % at 10 µM; hit rate 0.036% among 360,000; AID 504651, 2011; in the data active means potentiation above about 30%; further: 0% is about no effect
# Target sequence (P21728 whole entry, looked up): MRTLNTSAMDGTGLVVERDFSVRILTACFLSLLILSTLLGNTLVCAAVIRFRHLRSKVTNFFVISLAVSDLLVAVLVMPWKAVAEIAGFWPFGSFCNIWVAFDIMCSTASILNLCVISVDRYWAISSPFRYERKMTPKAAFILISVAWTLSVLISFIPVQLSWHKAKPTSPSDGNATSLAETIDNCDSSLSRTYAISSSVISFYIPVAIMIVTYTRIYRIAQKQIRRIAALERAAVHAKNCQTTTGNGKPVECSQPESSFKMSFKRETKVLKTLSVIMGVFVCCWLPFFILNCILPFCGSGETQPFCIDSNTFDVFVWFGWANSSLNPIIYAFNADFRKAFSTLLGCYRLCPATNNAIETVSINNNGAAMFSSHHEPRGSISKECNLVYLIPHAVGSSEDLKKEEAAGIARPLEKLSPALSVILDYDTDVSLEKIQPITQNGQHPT
# D1 agonist: Allosteric Agonists of the Human D1 Dopamine Receptor: qHTS. D(1A) dopamine receptor (Homo sapiens), P21728. HEK293 T-REx D1 cells, calcium flux, agonist mode. activation, % at 2 µM. hit rate 1% among 360,000. AID 504660, 2011; in the data active means activation above about 30%; further: 0% is about no effect
#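 Tetracycline-induced HEK293 TREx D1 cells, force-coupled to calcium signalling, were dye-loaded with a no-wash calcium kit. Compound was pin-added after a 10 s baseline. Fluorescence was read kinetically at 1 cycle/s for 180 s, with calcium rises flagged as agonism.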
# D1 antagonist: Antagonist of Human D 1 Dopamine Receptor: qHTS. D(1A) dopamine receptor (Homo sapiens), P21728. HEK293 TREx D1 cells, calcium flux, dopamine EC80; hits give low values. activity change, negative = inhibition, % at 10 µM. hit rate 3.2% among 360,000. AID 504652, 2011; in the data active means activity change below about -30%; further: on the % scale 0 is the no-effect control and ±100 the full control effect
#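 Allosteric or orthosteric antagonism assessed as attenuation of the calcium response to EC80 dopamine, added 180 s after compound, in induced HEK293 Trex D1 cells loaded with no-wash calcium dye.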
# D3 antag: qHTS of D3 Dopamine Receptor Antagonist: qHTS; max response, negative = inhibition, %; D3R cells, DiscoveRx beta-arrestin luminescence, antagonist mode; hits give low values; hit rate 2.5% among 360,000; AID 652054, 2013; in the data active means max response below about -50%; inconclusive means no clear call, values can overlap the other calls; further: on the % scale 0 is the no-effect control and ±100 the full control effect
#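 Cells expressing the human receptor were seeded at 1500 cells/well, incubated overnight at 37 degrees C in 5% CO2, then exposed to library compounds with dopamine controls for 90 minutes at 37 degrees C before luminescent detection.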
# D3 ag: qHTS of D3 Dopamine Receptor Agonist: qHTS | D(3) dopamine receptor (Homo sapiens), P35462 | D3R DiscoveRx beta-arrestin cells, luminescence, 90 min | max activation, % | hit rate 0.58% among 410,000 | AID 652048, 2013; in the data active means max activation above about 30%; further: 0% is about no effect
#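 Cells at 1500/well, incubated overnight, then treated with pinned compounds (dopamine as control) for 90 min at 37 degrees C. DiscoveRx reagent added for 30 - 60 minutes at room temperature; luminescence read.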
# The depositor's hits bear a star; ? = inconclusive; · = no result shown; ! = a repeat was not active. Only some compounds are listed: those with a hit (about 6% of all), similar ones and a draw of the others.
SMILES,D1 potentiator,D1 agonist,D1 antagonist,D3 antag,D3 ag
Cc1n[nH]c(C)c1S(=O)(=O)N1CCCC(C(=O)Nc2ccc(Cl)cc2)C1 (stereo not drawn),2.4,1.9,3.9,·,-11.1
O=C(CCCCCn1c(=O)c2sccc2n(CC(=O)Nc2cc(C(F)(F)F)ccc2Cl)c1=O)NCc1ccccc1Cl,0.9,3.5,-2.6,·,-7.4
CCCCNC(=S)NC(=O)c1ccc([N+](=O)[O-])cc1,-6.5,3.3,-46.1*,-21.6,4.8
Cc1[nH][nH]c(=O)c1C(c1c(C)[nH][nH]c1=O)c1cn(Cc2ccc(Cl)c(Cl)c2)c2ccccc12,0.8,0.8,12.1,-29.6,-19.2
CCc1nn(CC(=O)NCCCN2CCN(C)CC2)c(=O)c2cc3occc3n12,0.0,2.3,-37.4*!,-15.2,-8.4
CCOC(=O)CN1C(C(=O)c2ccccc2)=C(OC(=O)c2ccccc2)c2ccccc2S1(=O)=O,-0.1,3.8,-11.1,·,49.5*
COc1ccccc1/C=C\C=N\n1c(-c2ccc(Cl)cc2)n[nH]c1=S,-0.5,-0.5,8.3,-50.9*,-18.9
O=C(CC[C@H]1O[C@@H](n2ccc(=O)[nH]c2=O)[C@H](O)[C@@H]1O)N[C@@H](Cc1ccccc1)C(=O)NCc1ccccc1,·,·,·,-5.9,-9.2
Cc1cccc(NS(=O)(=O)c2cn(C)c(=O)n(C)c2=O)c1C,-0.8,3.5,5.8,15.4,2.2
CC(C)(C)NS(=O)(=O)c1ccc2nc(NC(=O)c3cccnc3)sc2c1,3.4,4.4,7.9,·,9.4
CC1(OC(=O)C2CCCC2)C(=O)C=C2C=C(c3ccsc3)N(CC3CC3)C=C2C1=O (stereo not drawn),-3.4,8.5,-32.6*,-10.1,10.8
CC(=O)c1ccc(N2CCN(C(=S)Nc3ccc(Oc4ccccc4)cc3)CC2)cc1,-2.6,5.9,-32.9*,?,-15.2
COc1ccc(NC(=O)C2(C)Cc3c(-c4cccc(C(N)=O)c4)ccnc3O2)cn1 (stereo not drawn),·,·,·,2.6,-1.2
O=C(NCCc1ccccc1)C1COc2ccccc2C1 (stereo not drawn),-2.9,3.3,-6.7,·,-9.9
O=C(CSc1ncc(-c2ccccc2)[nH]1)Nc1cccc(Br)c1,-2.9,6.3,-18.8,·,-10.6
CCC(=O)O[C@]1(C(=O)CCl)[C@@H](C)C[C@H]2[C@@H]3C[C@H](F)C4=CC(=O)C=C[C@]4(C)[C@@]3(F)[C@@H](O)C[C@@]21C,·,·,·,·,4.7
O=C1c2cccc3c(N4CCCCC4)ccc(c23)C(=O)N1CCO,-3.9,108.6*,4.1,14.5,3.2
c1cnc2c(-c3ccc4nccn4c3)cccc2c1,·,·,·,3.0,16.4
Cc1cccc(CN2CCCC(C(=O)Nc3ccccc3Oc3cccnc3)C2)c1 (stereo not drawn),1.6,-0.5,-29.3,-20.5,-4.4
CCN(CC)CCCNC(=S)N1CCN(c2nc(-c3ccccc3)cs2)CC1,-19.3,28.9,-37.4*,?,-21.7
CCC1C(=O)C(C)(C)C(=O)OC1c1ccc([N+](=O)[O-])cc1 (stereo not drawn),-7.0,0.4,2.0,-27.9,-5.9
Cc1cccc(CSC(Nc2ccc(F)cc2)=C(C#N)C#N)c1,-7.7,26.0,-34.9*,-8.4,-0.9
CC(C)(C)C1CCC2(CC1)NC(CO)(CO)CO2 (stereo not drawn),-1.4,0.5,-34.0*,0.0,6.8
COc1ccccc1CNC(=O)C(=O)NCC(c1ccco1)S(=O)(=O)c1cccs1 (stereo not drawn),-1.9,1.4,·,·,8.6
COc1cc(CN2CCCC(C(=O)Nc3cccc(-n4cccn4)c3)C2)ccc1F (stereo not drawn),-10.8,13.2,4.3,2.2,-9.1
SMILES,D1 potentiator,D1 agonist,D1 antagonist,D3 antag,D3 ag
CC1CCCN(S(=O)(=O)c2ccc(NC(=O)c3nc(SC(C)C)ncc3Cl)cc2)C1 (stereo not drawn),3.0,2.4,-3.4,·,-8.4
Cc1ccc(C)c(N2CCN(c3nc4ccc(Cl)cc4n4cnnc34)CC2)c1,-2.3,2.0,-22.3,·,1.1
CC(C)(Oc1ccc(CCNC(=O)c2ccc(-c3ccccc3)o2)cc1)C(=O)O,-8.1,3.5,-1.6,4.1,1.5
O=C1C=CC(=O)N1c1ccc2c(c1)Cc1cc(F)ccc1-2,·,·,·,-8.4,5.1
O=C(CN1CCN(c2ccccc2O)CC1)NC(c1ccccc1)c1ccccc1,0.5,0.7,-6.1,-56.2*,-19.2
Cc1cccc(CS(=O)(=O)c2ncc(Cl)c(C(=O)Nc3c(C)cccc3C)n2)c1,-5.5,2.3,-31.6*,-99.7*,-24.1
O=C(NCCCN1CCN(c2ccccc2F)CC1)c1ccc2nc(CCc3ccccc3)oc2c1,-4.8,19.2,-31.4*,·,8.5
Cc1ccc(S(=O)(=O)N(C)c2ccc(C(=O)NCc3cccnc3)cc2)cc1,-0.6,0.1,-9.2,-12.2,-2.5
O=C(O)c1ccc(NC(=O)[C@H](Cc2ccc(O)cc2)NC(=O)c2ccccc2)cc1,·,·,·,·,3.5
Cc1cc(C)nc(SCCCNCc2ccccc2)n1,-2.4,9.3,-2.5,-67.3*,-26.3
Cc1ccc(NC(=O)COC(=O)c2ccc(CN3CCCC3=O)cc2)c(Cl)c1,·,13.2,-44.5*,-8.4,1.2
Cc1cc(CN2CCCCC2C(=O)Nc2ccc(Oc3cccnc3)cc2)oc1C (stereo not drawn),-5.7,3.2,-33.0*,18.3,0.0
O=[N+]([O-])c1ccc(C=CC=Cc2ccccc2)cc1,·,·,·,11.5,8.6
CCCOc1cc(NCc2ccccc2)c2ncn(C(C)C)c2c1,15.5,32.8*,42.6,6.9,9.8
CC1(C)Cc2nc3sc4c(=O)n(Cc5ccccc5)cnc4c3cc2CS1,1.4,1.1,22.7,-65.5*,0.7
Cc1noc(/C=C/c2cccnc2)c1[N+](=O)[O-],-9.2,3.7,2.2,-4.0,-4.2
O=C(c1ccco1)N1CCN(c2nc(-c3ccc(F)cc3)cs2)CC1,-5.8,1.7,-41.7*,151.5,2.6
CCn1c(SCc2ccccc2)nnc1-c1nonc1NC(C)=O,-1.2,3.7,-17.7,·,7.5
Cc1ccc(NC(=O)C(C)N2C(=O)c3ccccc3C2=O)cc1S(=O)(=O)N1CCOCC1 (stereo not drawn),-5.3,3.9,-41.9*,15.7,2.1
COc1ccc(C(=O)Nc2nc(N3C(=O)c4ccccc4C3=O)n(-c3ccccc3)n2)cc1,1.2,0.6,8.8,-91.0*,-6.4
O=C(NCc1ccncc1)/C(=N/O)c1ccccc1,-9.2,2.9,-2.5,-53.3*,8.7
CCN1CCN(CCOCCOc2ccccc2)CC1,-1.9,4.5,-4.7,-13.2,-13.0
O=C(Cn1c(-c2cccs2)cc2ccccc21)NCCCN1CCN(c2ccc(F)cc2)CC1,-3.6,8.0,-7.9,·,-4.5
CCOC(=O)c1cc(S(=O)(=O)Nc2ccc(OC(F)(F)F)cc2)[nH]n1,-0.7,4.3,-14.1,·,-11.6
Cc1sc2ncn(CC(=O)N3CCN(c4cccc(Cl)c4)CC3)c(=O)c2c1S(=O)(=O)N1CCC(C)CC1,0.2,5.2,8.3,·,-7.8
CCC(C)NCCCOc1cc(Cl)ccc1Cl (stereo not drawn),-6.5,14.2,-16.3,-77.1*,-6.0
COc1ccc(/C=N/Nc2ncnc3c2[nH]c2ccccc23)c(OC)c1OC,-2.5,4.6,-4.9,-12.3,0.6
COc1cc(/C=N/N2CCN(Cc3ccc(Cl)cc3)CC2)cc(Br)c1O,10.9,3.0,4.9,-13.9,-1.5
